Consider ten compounds from PubChem BioAssay (NCI).

Assay [1] is described as follows: NCI Yeast Anticancer Drug Screen. Data for the rad50 strain (AID 155).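 Further: 0% = growth of vehicle-only cultures of the same strain.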 To be noted: S. cerevisiae rad50 strain growth inhibition, stronger effect = higher value. The essentials:
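DNA repair mutant yeast, compound exposure, growth read-out; inhibition is taken relative to vehicle.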

Assay [2] in a line: NCI Yeast Anticancer Drug Screen. Data for the mec2-1 strain (AID 157). To be noted: S. cerevisiae mec2-1 strain, stronger effect = higher value. The essentials: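 Each compound was tested on mec2-1 yeast, a strain altered in DNA damage repair or cell cycle control. Growth inhibition is reported relative to vehicle.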
Assay [3] can be described thus: NCI Yeast Anticancer Drug Screen. Data for the sgs1 mgt1 strain (AID 161).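 Further: 0% = growth of cultures given vehicle only.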 To be noted: S. cerevisiae sgs1 mgt1 strain, stronger effect = higher value. The essentials: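 Genetically altered yeast, compound exposure, growth inhibition relative to vehicle.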
Assay [4] can be described thus: NCI Yeast Anticancer Drug Screen. Data for the cln2 rad14 strain (AID 165).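 Further: 0% = growth equal to vehicle treated cultures.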 To be noted: S. cerevisiae cln2 rad14 strain, stronger effect = higher value. The gist of the method: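 Test compounds were added to cln2 rad14 yeast cultures; inhibition of growth was then determined by comparison with vehicle treatment.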
A short description of assay [5]: NCI Yeast Anticancer Drug Screen. Data for the bub3 strain (AID 167). To be noted: S. cerevisiae bub3 mutant strain, stronger effect = higher value. The gist of the method: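 In this screen, a yeast mutant lacking normal mitotic checkpoint function is challenged with compound. Relative growth versus vehicle gives the inhibition value.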
Assay [6] is described as follows: NCI Yeast Anticancer Drug Screen. Data for the mlh1 rad18 strain (AID 175). To be noted: S. cerevisiae mlh1 rad18 strain growth inhibition, stronger effect = higher value. The essentials: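 Inhibition values reflect reduced growth of mutant yeast versus vehicle-treated controls following compound exposure; the mutations affect DNA damage repair.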
[7] abbreviates: at 5.0 µM (retest, dose inferred, filed as 0.5).
Setting [8] is: at 50.0 µM (retest, dose inferred, filed as 5.0).

Structures are written as SMILES. This is part of a sample that, as a whole, favours compounds with a hit. Of some 79,000 tested, about 15% had one in any assay. A number with no mark means an inactive call. Active and inactive are the calls of the source. No stated cut-off is given here; in the data, active means growth inhibition above about 70%; inactive means the rest.

Regarding `COc1cc(/C=C(/C)C[N+](=O)[O-])ccc1O`, the growth inhibition is 54% in assay [1] (setting [7]); 99% (active) in assay [1] (setting [8]); 99.5% (active) in assay [1] (at 50.0 µM); 23% in assay [2] (setting [7]); 99% (active) in assay [2] (setting [8]); 99.8% (active) in assay [2] (at 50.0 µM). For the same compound, the growth inhibition in assay [3] (setting [7]) was 15%; in assay [3] (setting [8]) it was 93% (active); in assay [3] (at 50.0 µM), 99.8% (active); in assay [4] (setting [7]), 13%; in assay [4] (setting [8]) it was 99% (active); in assay [4] (at 50.0 µM), 98.8% (active). Moreover, the growth inhibition was 36% in assay [5] (setting [7]); 99% (active) in assay [5] (setting [8]); 98.8% (active) in assay [5] (at 50.0 µM); 25% in assay [6] (setting [7]); 99% (active) in assay [6] (setting [8]); 99.5% (active) in assay [6] (at 50.0 µM).
For `CC(C)(C)C(=O)CC(=O)C(F)(F)C(F)(F)C(F)(F)F.CC(C)(C)C(=O)CC(=O)C(F)(F)C(F)(F)C(F)(F)F.CC(C)(C)C(=O)CC(=O)C(F)(F)C(F)(F)C(F)(F)F.[Fe]`, the growth inhibition in assay [1] (setting [7]) is 21%; in assay [1] (setting [8]), 85% (active); in assay [1] (at 50.0 µM), 38.5%; in assay [2] (setting [7]), 5%; in assay [2] (setting [8]), 88% (active); in assay [2] (at 50.0 µM), 9.3%. Moreover, the growth inhibition in assay [3] (setting [7]) was 43%; in assay [3] (setting [8]) it was 88% (active); in assay [3] (at 50.0 µM), 74.9% (active); in assay [4] (setting [7]), 13%; in assay [4] (setting [8]), 91% (active); in assay [4] (at 50.0 µM), 19.8%. For the same compound, the growth inhibition in assay [5] (setting [7]) was -1%; in assay [5] (setting [8]), 37%; in assay [5] (at 50.0 µM), -1.15%; in assay [6] (setting [7]), 32%; in assay [6] (setting [8]), 93% (active); in assay [6] (at 50.0 µM) it was 84.5% (active).
As to `CN(C)CC(C)(C)/C(=N\Nc1ccccc1)c1ccccc1`, the growth inhibition in assay [1] (setting [7]) was 6%; in assay [1] (setting [8]), 82% (active); in assay [1] (at 50.0 µM), 5.6%; in assay [2] (setting [7]), 3%; in assay [2] (setting [8]) it was 86% (active); in assay [2] (at 50.0 µM), -5.2%. Moreover, the growth inhibition is 51% in assay [3] (setting [7]); 95% (active) in assay [3] (setting [8]); 4.55% in assay [3] (at 50.0 µM); 25% in assay [4] (setting [7]); 62% in assay [4] (setting [8]); 38.9% in assay [4] (at 50.0 µM). The growth inhibition in assay [5] (setting [7]) was 30%; in assay [5] (setting [8]), 93% (active); in assay [5] (at 50.0 µM), 98% (active); in assay [6] (setting [7]), 22%; in assay [6] (setting [8]), 80% (active); in assay [6] (at 50.0 µM) it was 33%.
Turning to `O=[N+]([O-])c1ccc(NSc2ccccc2)cc1`, the growth inhibition in assay [1] (setting [7]) was -14%; in assay [1] (setting [8]), 98% (active); in assay [1] (at 50.0 µM), 89.2% (active); in assay [2] (setting [7]), 2%; in assay [2] (setting [8]), 99% (active); in assay [2] (at 50.0 µM), 92.5% (active). Further, the growth inhibition in assay [3] (setting [7]) was 5%; in assay [3] (setting [8]), 97% (active); in assay [3] (at 50.0 µM), 90.2% (active); in assay [4] (setting [7]) it was 21%; in assay [4] (setting [8]) it was 99% (active); in assay [4] (at 50.0 µM), 90.6% (active). In addition, the growth inhibition is 10% in assay [5] (setting [7]); 98% (active) in assay [5] (setting [8]); 91.3% (active) in assay [5] (at 50.0 µM); 6% in assay [6] (setting [7]); 99% (active) in assay [6] (setting [8]); 88.2% (active) in assay [6] (at 50.0 µM).
For `COc1ccc2c(C)cc(N/N=C/c3ccc(OC)c4ccccc34)nc2c1`, the growth inhibition is 27% in assay [1] (setting [7]); 98% (active) in assay [1] (setting [8]); 89.7% (active) in assay [1] (at 50.0 µM); 51% in assay [2] (setting [7]); 99% (active) in assay [2] (setting [8]); 36.8% in assay [2] (at 50.0 µM). The growth inhibition in assay [3] (setting [7]) was 66%; in assay [3] (setting [8]) it was 99% (active); in assay [3] (at 50.0 µM), 91% (active); in assay [4] (setting [7]) it was 0%; in assay [4] (setting [8]), 99% (active); in assay [4] (at 50.0 µM), 35.5%. Also, the growth inhibition in assay [5] (setting [7]) is 9%; in assay [5] (setting [8]), 99% (active); in assay [5] (at 50.0 µM) it was 52%; in assay [6] (setting [7]), 42%; in assay [6] (setting [8]), 98% (active); in assay [6] (at 50.0 µM), 39.9%.
Take `CC(C)(C)NC1=NC(C(F)(F)F)(C(F)(F)F)NC(=O)N1`: the growth inhibition in assay [1] (setting [7]) was -19%; in assay [1] (setting [8]), 91% (active); in assay [1] (at 50.0 µM), 38.9%; in assay [2] (setting [7]) it was -20%; in assay [2] (setting [8]), 93% (active); in assay [2] (at 50.0 µM) it was 40.8%. For the same compound, the growth inhibition in assay [3] (setting [7]) is -52%; in assay [3] (setting [8]), 88% (active); in assay [3] (at 50.0 µM), 33.9%; in assay [4] (setting [7]), -21%; in assay [4] (setting [8]) it was 72% (active); in assay [4] (at 50.0 µM), 21.3%. The growth inhibition is -56% in assay [5] (setting [7]); 95% (active) in assay [5] (setting [8]); 70.5% (active) in assay [5] (at 50.0 µM); -22% in assay [6] (setting [7]); 92% (active) in assay [6] (setting [8]); 12.4% in assay [6] (at 50.0 µM).
In the case of `C[n+]1c(-c2ccc(/C=N/NC(=O)C(=O)N/N=C/c3ccc(-c4cn5ccccc5[n+]4C)cc3)cc2)cn2ccccc21`, the growth inhibition is 59% in assay [1] (setting [7]); 95% (active) in assay [1] (setting [8]); 89.8% (active) in assay [1] (at 50.0 µM); 63% in assay [2] (setting [7]); 97% (active) in assay [2] (setting [8]); 92.1% (active) in assay [2] (at 50.0 µM). The growth inhibition in assay [3] (setting [7]) was 69%; in assay [3] (setting [8]), 98% (active); in assay [3] (at 50.0 µM) it was 88.6% (active); in assay [4] (setting [7]), 28%; in assay [4] (setting [8]), 91% (active); in assay [4] (at 50.0 µM), 84.7% (active). The growth inhibition was 64% in assay [5] (setting [7]); 98% (active) in assay [5] (setting [8]); 91% (active) in assay [5] (at 50.0 µM); 70% (active) in assay [6] (setting [7]); 98% (active) in assay [6] (setting [8]); 89.5% (active) in assay [6] (at 50.0 µM).
For the compound `COc1ccc(-c2c(C#N)c(-c3ccc(C)cc3)n(NS(=O)(=O)c3ccc(C)cc3)c(=O)c2C#N)cc1`, the growth inhibition in assay [1] (setting [7]) was -2%; in assay [1] (setting [8]), 55%; in assay [1] (at 50.0 µM), 71.3% (active); in assay [2] (setting [7]), -2%; in assay [2] (setting [8]), 70% (active); in assay [2] (at 50.0 µM) it was 68.7%. Also, the growth inhibition in assay [3] (setting [7]) is -3%; in assay [3] (setting [8]) it was 44%; in assay [3] (at 50.0 µM), 84.7% (active); in assay [4] (setting [7]), -5%; in assay [4] (setting [8]) it was 68%; in assay [4] (at 50.0 µM), 64.1%. The growth inhibition in assay [5] (setting [7]) was 4%; in assay [5] (setting [8]), 65%; in assay [5] (at 50.0 µM), 79.4% (active); in assay [6] (setting [7]), -2%; in assay [6] (setting [8]), 62%; in assay [6] (at 50.0 µM) it was 83.6% (active).
On to `CC(=O)OC1CCC2(C)C3CCC4(C)C(C(C)CCCC(C)C)CCC4C3CCC23OC13C` (stereo not given), for which the growth inhibition was 2% in assay [1] (setting [7]); 12% in assay [1] (setting [8]); 31.9% in assay [1] (at 50.0 µM); -17% in assay [2] (setting [7]); 23% in assay [2] (setting [8]); 6.2% in assay [2] (at 50.0 µM). The growth inhibition was -5% in assay [3] (setting [7]); 52% in assay [3] (setting [8]); 72.7% (active) in assay [3] (at 50.0 µM); -3% in assay [4] (setting [7]); 6% in assay [4] (setting [8]); -19.2% in assay [4] (at 50.0 µM). Further, the growth inhibition was -3% in assay [5] (setting [7]); -4% in assay [5] (setting [8]); -8.05% in assay [5] (at 50.0 µM); 24% in assay [6] (setting [7]); 59% in assay [6] (setting [8]); 35.7% in assay [6] (at 50.0 µM).
With `CCN(C(=O)O)c1ccc(/C=C/c2ccnc3ccccc23)cc1`, the growth inhibition in assay [1] (setting [7]) is 4%; in assay [1] (setting [8]) it was 94% (active); in assay [1] (at 50.0 µM), 2.4%; in assay [2] (setting [7]) it was -16%; in assay [2] (setting [8]), 96% (active); in assay [2] (at 50.0 µM), -17.9%. The growth inhibition in assay [3] (setting [7]) was 5%; in assay [3] (setting [8]) it was 96% (active); in assay [3] (at 50.0 µM), 40.1%; in assay [4] (setting [7]), -26%; in assay [4] (setting [8]) it was 91% (active); in assay [4] (at 50.0 µM), -0.1%. In addition, the growth inhibition in assay [5] (setting [7]) was -17%; in assay [5] (setting [8]) it was 95% (active); in assay [5] (at 50.0 µM) it was 23%; in assay [6] (setting [7]), -7%; in assay [6] (setting [8]), 91% (active); in assay [6] (at 50.0 µM) it was 29.4%.
